Sm TGR inh: qHTS Assay for the Inhibitors of Schistosoma Mansoni Peroxiredoxins; Potency, µM (titrated, usually from 114 µM), for inactives: at the highest dose activity change, negative = inhibition, hits mostly inhibitors; Schistosoma mansoni thioredoxin glutathione reductase (TGR), Q962Y6; 360,000 compounds, 3% hits; purified TGR, DTNB reduction, TNB absorbance 405 nm; note: potency is the fitted concentration of half-maximal effect; % is set by controls: 0 for no effect and ±100 for the full control effect; nearly all actives have a fitted effect of over 60% in size
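Kinetic colorimetric format: TGR-catalysed, NADPH-driven DTNB reduction monitored via TNB absorbance. Enzyme dispensed at 20 nM; compound exposure 15 min at room temperature before reaction start.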
Cycloheximide cs: Cycloheximide Counterscreen for Small Molecule Inhibitors of Shiga Toxin; max response, %; 300,000 compounds, 12% hits; cell reporter, cycloheximide protein synthesis inhibition counterscreen; in the data active = max response mostly above about 13%, no sharp cut-off; inactive = mostly below about 14%; note: read at 38.3 µM for the half of the compounds with a filed dose; 0% is about no effect
Pf growth 96h: Primary qHTS for delayed death inhibitors of the malarial parasite plastid, 96 hour incubation; 320,000 compounds, 6.9% hits; Potency, µM (highest dose often 28.7 µM), for inactives: top-dose activity change, negative = inhibition, hits mostly inhibitors; AID 504834, 2011; P. falciparum luciferase reporter growth, 96 h; note: potency is the fitted concentration of half-maximal effect; % is set by controls: 0 for no effect and ±100 for the full control effect
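Two-generation exposure (96 h) targets delayed-death phenotype. Reporter parasites carrying integrated firefly luciferase, in red cells at 2% hematocrit and 0.05% parasitemia final, kept at 37 C, 5% CO2; luminescence loss indicates inhibition.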
Shiga inhibitor: A qHTS for Small Molecule Inhibitors of Shiga Toxin; Vero cells, Shiga toxin protein synthesis inhibition reporter; inhibition, % at 38.7 µM; 290,000 compounds, 9.2% hits; in the data active = inhibition mostly above about 28%, no sharp cut-off; inactive = mostly below about 43%; note: 0% is about no effect
NS1 inh: qHTS Assay for Inhibitors of Influenza NS1 Protein Function; Potency, µM (series often up to 46.1 µM), without a hit: at the top dose activity, positive = more growth; 270,000 compounds, 0.4% hits; calls by dose curve; note: potency is the fitted concentration of half-maximal effect; actives are rising curves; nearly all actives have a fitted effect of over 50% in size
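OD600 was taken as the measure of yeast growth restored by compound in an NS1-expressing S. cerevisiae strain. Cells had been washed out of glucose medium and diluted 1:100 into galactose -URA medium, pH 6.0.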
Pf growth 48h: Primary qHTS for delayed death inhibitors of the malarial parasite plastid, 48 hour incubation; Potency, µM (series often up to 28.7 µM), for the others: at the highest dose activity change, negative = inhibition, actives largely listed as inhibitors; P. falciparum luciferase growth in erythrocytes, 48 h; 310,000 compounds, 5.9% hits; AID 504832, 2011; note: potency is the fitted concentration of half-maximal effect; % is set by controls: 0 for no effect and ±100 for the full control effect
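First compound was added to culture medium, then infected red cells at 0.1% parasitemia and 2% hematocrit (final). After incubation at 37 C under 5% CO2, luciferase detection reagent was dispensed and light output recorded.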
An asterisk follows results filed as active; ? = inconclusive; . = not tested or not shown; [ ] = remark or other dose. Rows were chosen to be rich in hits. Some 21% of all compounds tested hit in one or more screens of this group. Unless noted, calls come from the whole dose curve; as a rule, active = well fitted curve in the direction sought with a large enough effect; inconclusive = small, poorly fitted or top-dose-only effect, or another doubt; inactive = no such curve, though single readings can be large; an effect the other way counts as inactive or inconclusive.

SMILES | Sm TGR inh | Cycloheximide cs | Pf growth 96h | Shiga inhibitor | NS1 inh | Pf growth 48h
O=C1NC(=O)C(=Cc2ccc(N3CCOCC3)o2)C(=O)N1 | ? | 1 | -2% | 20 | . | 7%
CC(C)(C)c1ccc(OCC(=O)NCC2(N3CCOCC3)CCCCC2)cc1 | -1% | . | . | . | . | .
O=C(Nc1ccc(S(=O)(=O)N2CCCC2)cc1)c1ccc(OCC2CCCO2)cc1 (centres undefined) | 3% | 11 | ? | 26 | 2% | ?
O=c1cnnc(N/N=C/c2ccccn2)[nH]1 | 5% | -2 | ? | -18 | -1% | ?
C[C@@H]1CN(c2c(F)c(N)c3c(=O)c(C(=O)O)cn(C4CC4)c3c2F)C[C@H](C)N1 | -13% | -3 | . | 8 | . | .
CCOC(=O)c1ccc(NC(=O)c2csnn2)cc1 | 2% | . | . | . | . | .
COc1ccc(CNN2CCCCC2C(=O)Nc2ccc(OC)c(OCC(C)C)c2)cc1OC (centres undefined) | -8% | -1 | 15µM* | -6 | 2% | 28%
Cc1ccc(C)c(OCCCCCn2ccnc2)c1 | -26% | 5 | 12µM* | 9 | 1% | 15µM*
COc1ccc(Cl)cc1NC(=O)c1cc2ccc3ccc(C)[nH]c3c2n1 | 0% | . | . | . | . | .
CC(=O)N1CCN(c2ccc(NC(=O)c3ccc(C(C)(C)C)cc3)cc2)CC1 | -20% | 32* | 1% | 45* | 8% | 10µM*
O=C(NNC(=S)NC1CCCCC1)c1ccc2c(c1)OCO2 | -9% | -2 | 107% | -4 | 6% | 103%
COc1ccc(NC(=O)c2cc(-c3ccccc3F)no2)cc1 | -15% | . | . | . | . | .
CC(=O)Nc1ccc(SCc2ncc(-c3ccccc3)o2)cc1 | 2% | 44* | 285% | 90* | -20% | 165%
COc1cccc(Nc2nnc(SCc3nc4ccccc4s3)s2)c1 | -2% | 65* | 64% | 109* | -1% | 146%
O=C(NC(=S)Nc1cc([N+](=O)[O-])ccc1O)c1ccc2c(c1)OCO2 | -8% | 42* | -20% | 83* | -16% | -10%
Cc1ccc(-c2nc(CN(C)C3CCOCC3)c(C)o2)s1 | -35% | 9 | ? | -3 | 3% | 38%
CCOC(=O)c1c(N)sc2c1CCC(CC)C2 (centres undefined) | 1% | 10 | -12% | 22 | 0% | .
Cc1c(C)c2ccc(OCc3ccc(C(=O)O)o3)c(C)c2oc1=O | 0% | 32* | . | 58* | 1% | 134%
O=C(NCCC1=CCCCC1)NC12CC3CC(CC(C3)C1)C2 | -3% | 44* | -101% | 70* | -56% | -4%
CN(C)c1ccc(CNn2cnnc2SCc2ccccc2F)cc1 | -7% | 25* | . | 37* | -18% | 15%
Cc1c(-c2c(C#N)c(N)nc3c2CCCCCC3)cnn1C | -13% | 2 | 10µM* | -5 | -2% | ?
Cc1cccc(C(=O)Nc2ccc(N3CCC(N4CCCCC4)CC3)c(C(=O)O)c2)c1 | 0% | . | . | . | . | .
Cc1ccc(C(c2nnnn2C2CCCC2)N2CCN3CCCC3C2)cc1 (centres undefined) | -17% | -5 | 8% | -18 | -4% | ?
COC(=O)C1C(=O)C2=C(CC1C)Nc1ccccc1NC2c1cccs1 (centres undefined) | 2% | -2 | ? | 6 | . | 22%
CCC(C(=O)Nc1cc(C)ccc1OC)n1nnc(C(=O)OC)c1C(=O)OC (centres undefined) | 1% | . | . | . | . | .
SMILES | Sm TGR inh | Cycloheximide cs | Pf growth 96h | Shiga inhibitor | NS1 inh | Pf growth 48h
CCOc1ccc(C(=O)OC2CCN(C)CC2)cc1 | 2% | 14* | 39% | 26 | 9% | 10%
CN(C(=O)CSc1nc(C2CC2)n(-c2ccccc2)n1)C1CCS(=O)(=O)C1 (centres undefined) | 1% | . | 31% | . | . | 30%
O=C(Nc1ccc2c(c1)OCCO2)c1cccnc1 | -3% | 25* | ? | 59* | -7% | 167%
Cc1ccc(-c2c[n+](CC(=O)Nc3nc(-c4ccccc4)cs3)c3n2CCC3)cc1 | -6% | -3 | ? | 23 | 0% | ?
CSc1ccc(CN(C)C(=O)CN2C(=O)NC3(CCCC3)C2=O)cc1 | -3% | . | 25% | . | . | -20%
Cc1ccc(C(=O)c2ncc[nH]2)cc1 | -2% | . | 68% | . | . | 98%
CC(C)(C)Nc1nc(Cl)nc(Nc2ccccc2)n1 | -28% | 56* | 88% | 88* | -16% | 75%
Nc1n[nH]c(N)c1N=Nc1cccc(C(F)(F)F)c1 | 0% | 15 | 15% | 22 | -1% | 2%[0.00184 µM]
COC1=C(N)C(=O)c2nc(-c3nc(C(=O)O)c(C)c(-c4ccc(OC)c(OC)c4O)c3N)ccc2C1=O | -7% | -4 | 0.019µM* | -13 | -21% | 0.052µM*
COc1ccc(Nc2nnc(SC(C(=O)Nc3ccc(OC)c(Cl)c3)c3ccccc3)s2)cc1 (centres undefined) | -7% | 6 | 9.3µM* | 18 | 13% | ?
S=C(Nc1ccc(Cl)cc1Cl)NC1CCCCC1 | -25% | -1 | -29% | -2 | 3% | 34%
c1csc(-c2nc(CN3CCSCC3)cs2)c1 | 0% | 45* | 271% | 76* | 3% | 147%
O=C(Nc1c2ccccc2nc2ccccc12)C(Cl)(Cl)Cl | -15% | 1 | 36% | 10 | -131% | 1µM*
Cc1sc2nc(SCC(=O)NCc3ccco3)n(Cc3ccccc3)c(=O)c2c1C | ? | 14 | . | 19 | 2% | 10µM*
COc1ccc(C(=O)NCC(=O)OCc2csc(-c3ccccc3)n2)cc1 | -4% | 11 | 44% | -49 | -15% | 31%
COc1cccc(C2C(C(=O)OC(C)C)=C(C)N=c3s/c(=C\c4ccc(C(=O)O)cc4)c(=O)n32)c1 (centres undefined) | -11% | 1 | ? | -12 | 13% | ?
O=C(N/N=C/c1ccc[nH]1)c1ccccc1OCc1ccccc1Cl | -10% | 15* | ? | 11 | . | -17%

Assay outcomes as filed in PubChem.
